Source: PubChem (Broad Institute)
The entries come from a sample that favours hits as a whole.
miR122 inh: miR-122 sensor activation. Huh7 psiCHECK-miR122 Renilla luciferase sensor, 48 h. activation, % at 12.5 µM. 340,000 compounds, 0.14% hits. AID 623901;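 active means mean activation of 30% or more, with every replicate also reaching 30%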;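 further: 0% = median of neutral control wells and 100% = median of positive control wells; higher luciferase signal means stronger suppression of miR-122 activity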
The depositor's hits bear a star.

SMILES | miR122 inh
Cc1ccc(C(=O)Nc2ccc(Cl)cc2C(=O)c2ccccc2)cc1 | -114.5
CC(=O)OC1(Cc2ccccc2)CN2CCC1c1ccccc12 (centres undefined) | 35.9*
COc1ccc(C2SCC(=O)Nc3c2c(=O)[nH]n3C2CCCCCC2)cc1 (centres undefined) | 37.0*
O=P(Nc1ccccc1)(Nc1ccccc1)Oc1ccc(Cl)cc1 | -321.9
O=c1cc(C2CCNCC2)[nH][nH]1 | -155.7
Cc1ccc(OP(=O)(Nc2cccc(C)c2)Oc2ccc(C)cc2)cc1 | -187.1
